LYPLA2 inh = counter-screen for PME1 inhibitors: inhibitors of human LYPLA2; AID 2177; O95372; inhibition, % at 5.9 µM; recombinant LYPLA2, FP-Rh probe fluorescence polarization; hit rate 0.38% among 320,000;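 active means inhibition above the screen-wide mean plus 3 SD, limit set per campaign, cut at about 26% in these data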;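 further: 0% = LYPLA2 with DMSO and 100% = wells lacking LYPLA2 enzyme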
Target sequence (O95372 whole entry, looked up): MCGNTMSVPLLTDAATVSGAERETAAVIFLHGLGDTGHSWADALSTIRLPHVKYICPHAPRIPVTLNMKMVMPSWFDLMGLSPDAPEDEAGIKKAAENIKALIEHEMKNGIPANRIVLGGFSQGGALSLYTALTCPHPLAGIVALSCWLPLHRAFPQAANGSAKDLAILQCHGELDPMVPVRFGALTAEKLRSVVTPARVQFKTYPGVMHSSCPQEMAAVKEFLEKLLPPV
PREPL inhibitor = human PREPL enzyme inhibition | Q4J6C6 | recombinant PREPL, fluorescence polarization activity-based probe | inhibition, % at 5.96 µM | hit rate 0.68% among 320,000 | AID 2751; in the data active means inhibition above about 43%;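 further: 0% = enzyme with DMSO and 100% = wells lacking enzyme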
ZTA counter = counter-screen for EBNA-1 inhibitors: inhibitors of Epstein-Barr virus ZTA; ZTA-DNA binding, fluorescence polarization; inhibition, % at 11 µM; AID 2234; hit rate 0.15% among 320,000; in the data active means inhibition above about 33%
Target sequence (P03206 whole entry, looked up): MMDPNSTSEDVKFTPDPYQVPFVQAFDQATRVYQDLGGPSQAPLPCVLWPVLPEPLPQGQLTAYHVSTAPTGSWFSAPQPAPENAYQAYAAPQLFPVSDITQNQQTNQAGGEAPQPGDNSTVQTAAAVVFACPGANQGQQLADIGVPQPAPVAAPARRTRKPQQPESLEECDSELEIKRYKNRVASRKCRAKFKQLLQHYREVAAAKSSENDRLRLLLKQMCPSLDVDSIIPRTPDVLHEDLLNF
EBNA-1 inh = blocks EBNA-1 binding to DNA | EBNA-1 DNA binding, fluorescence polarization | inhibition, % at 14.8 µM | hit rate 0.34% among 300,000 | AID 1950; in the data active means inhibition above about 28%
LYPLA1 inh = blocks human lysophospholipase 1, a PME1 counter-screen; recombinant LYPLA1, FP-Rh probe fluorescence polarization; inhibition, % at 5.9 µM; hit rate 0.16% among 320,000; AID 2174;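 active means inhibition above the mean of all tested compounds plus 3 SD, set per campaign, cut at about 14% in these data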;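 further: inhibitors block serine hydrolase probe labeling of LYPLA1 so polarization falls; 0% = enzyme with DMSO and 100% = wells lacking LYPLA1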
EBNA-1 confirm = EBNA-1 (EBV) inhibition, confirmation; shares compounds with EBNA-1 inh; Recombinant EBNA-1 DBD, Cy5-DNA fluorescence polarization; inhibition, % at 14.8 µM; hit rate 35% among 830; AID 2292;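 active means mean inhibition across replicates above a set limit taken from the earlier primary screen, cut at about 28% in these data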;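 further: plate controls were EBNA-1 protein with DMSO for no effect and wells lacking EBNA-1 for full effect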
ZTA DNA inh trip = counter-screen for EBNA-1 inhibitors: Epstein-Barr virus ZTA inhibitors, triplicate. Zta-ZRE DNA binding, Cy5 fluorescence polarization. 830 tested, under 10 active. shares compounds with EBNA-1 inh. inhibition, % at 11.1 µM;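 active means mean inhibition over triplicates above a set limit taken from the primary EBNA-1 screen, cut at about 37% in these data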;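 further: purified full length Zta protein with Cy5 labeled ZRE DNA probe; 0% = Zta with DMSO and 100% = wells lacking Zta protein; inhibitors lower polarization by freeing the labeled DNA probe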
The depositor's hits bear a star; · = no result shown. Most compounds without a hit are left out; they make up all but 1.3% or so of the library.

SMILES	LYPLA2 inh	PREPL inhibitor	ZTA counter	EBNA-1 inh	LYPLA1 inh	EBNA-1 confirm	ZTA DNA inh trip
Cc1onc(-c2ccccc2)c1C(=O)OCC(=O)N(C)c1c(N)n(Cc2ccccc2)c(=O)[nH]c1=O	-6	16	-18	-12	-4	·	·
COc1ccc(-c2csc(N3C(=N)SCC3=O)n2)cc1	10	2	3	44*	3	16	-1
NC(=O)c1c(-c2ccc(Cl)cc2Cl)csc1NC(=O)Cc1ccccc1	5	-4	-11	29*	3	6	12
CCOc1ccc(N2C(=O)CC(NC3CCN(C(=O)c4cccc(Cl)c4)CC3)C2=O)cc1 (stereo not drawn)	5	2	27	50*	1	-9	-8
Cc1ccc(NC(=O)CCn2c(=S)oc3ccccc32)cc1	0	-10	-4	43*	-2	55*	1
COc1cccc(NC(=O)COC(=O)/C=C/c2ccc(Cl)cc2Cl)c1	2	8	9	39*	0	·	·
O=C(CCN1C(=O)/C(=C/c2ccccc2)SC1=S)Nc1cccnc1	-3	-11	15	-13	0	·	·
O=C(c1c(F)c(F)c(F)c(F)c1F)N1CCN(Cc2ccc3c(c2)OCO3)CC1	-1	11	-6	17	-1	·	·
CC1CCN(CC(=O)Nc2sc3c(c2C#N)CCC3)CC1	2	13	-1	-2	-2	·	·
CCn1c(COc2ccccc2C)nnc1SCC(=O)Nc1cc(C)on1	-7	-6	0	50*	1	3	13
O=C(Nc1nc(-c2ccc(F)cc2)cs1)C1CCN(C(=O)c2ccc(F)cc2)CC1	2	-44	-8	-15	-7	·	·
COc1ccc(NC(=O)c2ccc(S(=O)(=O)N3CC(C)OC(C)C3)cc2)cc1 (stereo not drawn)	·	4	·	·	·	·	·
C[C@@H]1CCC(=O)N(C[C@@H](C)CSc2ccccc2)CC1	0	5	-15	8	-1	·	·
O=C(CCC(=O)Nc1ccc(Br)cc1)N/N=C/c1ccc(O)cc1	-4	-3	11	28*	-7	1	7
NC(=S)N/N=C/c1ccc(/C=N/NC(N)=S)cc1	4	16	6	68*	0	34*	4
O=C(Cc1ccc(-n2cccc2)cc1)NCc1cccs1	14	-8	0	32*	5	20	1
CCn1c(SCC(=O)NCCc2ccccc2)nc2c([nH]c3ccccc32)c1=O	-4	-4	11	42*	-2	7	6
Cc1ccc(NC(=O)N2CCC(NC(=O)c3cccc(F)c3)CC2)cc1	1	16	-11	9	1	·	·
COc1ccc2c(c1)[nH]c1c(=O)n(Cc3ccco3)cnc12	3	2	5	37*	5	-2	-13
Cn1c(N)c(C(=O)COC(=O)CSc2cccc3cccc(Cl)c23)c(=O)n(C)c1=O	1	3	6	32*	-3	46*	22
Cc1ccccc1CNC(=O)C1CCN(c2nnc(N3CCCC3=O)s2)CC1	4	16	-10	96*	-1	-8	0
COc1ccc(-n2nc(C(=O)Nc3ccc4c(c3)OCO4)c3ccccc3c2=O)c(OC)c1	7	0	-15	29*	3	35*	-8
CC1=CC(=O)c2c(O)ccc(O)c2C1=O	25	35	36*	42*	-4	·	·
COc1ccc(NC(=O)CSCC(=O)N2CCN(c3cccc(C(F)(F)F)c3)CC2)cc1	8	27	5	·	5	·	·
CCn1c(NC(=O)c2ccccc2F)c(-c2cccs2)c(=O)c2ccccc21	0	2	8	2	-2	·	·
SMILES	LYPLA2 inh	PREPL inhibitor	ZTA counter	EBNA-1 inh	LYPLA1 inh	EBNA-1 confirm	ZTA DNA inh trip
O=C(c1ccccn1)N1CCN(c2ccc(C(F)(F)F)cn2)CC1	3	-3	-1	10	0	·	·
CCCCCCCCN1[C@@H](CC(=O)OC)c2cc(F)ccc2S1(=O)=O	5	-1	-13	-3	2	·	·
O=C(CCC1CCN(C(=O)c2cc(C(F)(F)F)ccc2Cl)CC1)NC1CC1	13	33	-12	7	5	·	·
CCOc1ccc(CNc2ccc(N3CCCC3)cc2)cc1	4	44*	86*	79*	0	·	·
CC1CCCCC1NC(=O)C1CCC(CNS(=O)(=O)c2ccccc2)CC1 (stereo not drawn)	-6	2	-3	31*	-2	9	6
CCCCn1c(CN2C(=O)c3ccccc3C2=O)nc2ccccc2c1=O	1	1	25	32*	2	31*	13
O=C(N/N=C/c1ccc(Cl)cc1Cl)c1cccc(F)c1	-6	-3	-9	-11	-7	·	·
COc1ccc(NC(=O)c2cc(-c3cc(Cl)ccc3O)n[nH]2)c(OC)c1	0	0	23	33*	2	19	3
COc1cccc(N2CC(O)=C(c3nc4ccccc4c(=O)[nH]3)C2=N)c1	0	6	-17	67*	1	125*	1
CCC[C@@H](CN1CCC[C@H]1CN1C(N)=NC[C@@H]1Cc1ccccc1)N1C[C@@H](Cc2ccccc2)N(CCc2ccc(Cl)c(Cl)c2)C1=N	·	32	·	·	·	·	·
Cc1cc(NC(=O)CSc2nnc(NC(=O)C3CC(=O)N(c4ccccc4)C3)s2)no1 (stereo not drawn)	-1	1	-23	83*	0	21	7
CCOC(=O)C(Cc1ccc(NC(=O)/C(=C/c2ccccc2)NC(=O)c2ccccc2)cc1)N1C(=O)c2ccccc2C1=O (stereo not drawn)	-35	-9	10	41*	-19	11	8
O=C(CN(c1ccccc1)S(=O)(=O)c1ccccc1)N/N=C/c1ccc(OC2CSC2)cc1	11	1	4	55*	2	·	·
COc1cccc(COc2ccc3c(C)c(Cc4ccccc4)c(=O)oc3c2)c1	8	-6	8	-5	0	·	·
NC(=O)c1c(NC(=O)c2ccccc2)sc2c1CCC2	7	12	-17	-6	-2	·	·
C(=N\Nc1nc(N2CCCC2)nc(N2CCCC2)n1)/c1ccccc1OCc1ccccc1	-3	3	-16	38*	-4	24	-2
CC(=O)c1ccc(S(=O)(=O)NCCc2cn3ccc(C)cc3n2)cc1	-1	3	14	-2	-5	·	·
